# Source: PubChem BioAssay (National Center for Advancing Translational Sciences (NCATS))
# Rows were chosen to be rich in hits. Some 7.5% of all compounds tested hit in one or more screens of this group.
# KinaseGlo FLuc – Counterscreen for Luciferase (Kinase-Glo TM) Inhibition; Luciferin 4-monooxygenase (Photuris pensylvanica), Q27757; Kinase-Glo luciferase, ATP luminescence, 8 min; Potency, µM (doses to about 38.3 µM), for the others: at the highest dose activity change, negative = inhibition, hits mostly inhibitors; 0.28% of 200,000 active; AID 1379, 2008; also: % is scaled to controls: 0 for no effect and ±100 for the full control effect; nearly all actives have a fitted effect of over 60% in size
#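 Light output from Kinase-Glo luciferase with luciferin and 10 uM ATP in 50 mM imidazole pH 7.2, KCl, MgCl2, Tween 20, BSA; compound pin-delivered, 8-min ambient incubation, then luminescence read.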
# NPC1 promoter act – qHTS Assay for NPC1 Promoter Activators; Huh7 NPC1 promoter luciferase reporter, 24 h; Potency, µM (series often up to 9.22 µM), without a hit: at the top dose activation, hits mostly activators; 2.4% of 320,000 active; AID 485313, 2010; also: % of control where 0% means no effect; nearly all actives have a fitted effect of over 60% in size
#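 Compounds in DMSO were transferred onto Huh7 NPC1-luciferase reporter cells pre-incubated 2 h; after 24 h at 37 °C, Amplite reagent was dispensed and luminescence recorded 10 min later.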
# FLuc counter – qHTS profiling assay for firefly luciferase inhibitor/activator using purifed enzyme and Km concentrations of substrates (counterscreen for miR-21 project). Luciferin 4-monooxygenase (Photinus pyralis), P08659. purified FLuc, Km substrates, luminescence inhibition. Potency, µM (top dose mostly 57.5 µM), for inactives: at the top dose activity change, negative = inhibition, usual class: inhibitors. 6.9% of 360,000 active. AID 588342, 2011;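 also: plate controls were vehicle for no effect and reference inhibitor for full effect; nearly all actives have a fitted effect of over 55% in size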
# Target sequence (P08659 whole entry, looked up): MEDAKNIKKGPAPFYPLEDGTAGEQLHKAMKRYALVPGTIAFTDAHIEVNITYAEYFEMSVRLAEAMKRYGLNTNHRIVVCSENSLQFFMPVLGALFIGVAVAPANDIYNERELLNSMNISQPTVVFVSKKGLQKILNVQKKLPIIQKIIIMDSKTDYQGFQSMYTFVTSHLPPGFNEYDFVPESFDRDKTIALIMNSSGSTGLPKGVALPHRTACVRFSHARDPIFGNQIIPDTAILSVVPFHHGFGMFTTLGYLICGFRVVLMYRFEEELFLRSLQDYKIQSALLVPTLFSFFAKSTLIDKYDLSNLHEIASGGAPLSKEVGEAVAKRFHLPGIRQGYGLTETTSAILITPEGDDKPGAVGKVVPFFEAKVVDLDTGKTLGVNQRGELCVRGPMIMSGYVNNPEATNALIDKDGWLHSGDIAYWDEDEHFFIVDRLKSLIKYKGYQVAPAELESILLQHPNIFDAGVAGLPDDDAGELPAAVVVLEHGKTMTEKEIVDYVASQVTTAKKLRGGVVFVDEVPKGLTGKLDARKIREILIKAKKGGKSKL
#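 Purified P. pyralis luciferase, 10 nM final, with Km-level 10 uM D-luciferin and 10 uM ATP in 50 mM Tris acetate pH 7.5, 10 mM Mg acetate, 0.01% Tween-20, 0.05% BSA; 6-point qHTS titration about 60 µM downward; luminescence read.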
# Rab9 promoter act – qHTS Assay for Rab9 Promoter Activators | Huh7 Rab9 promoter-luciferase reporter, luminescence, 24 h | Potency, µM (series often up to 9.22 µM), inactives show top-dose activation, negative = inhibition, hits mostly activators | 2.8% of 320,000 active; also: % of control where 0% means no effect; nearly all actives have a fitted effect of over 60% in size
#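 Stable Rab9-luc Huh7, 1500 cells/well, 2 h settle; cmpd in DMSO, 24 h, 37 °C/5% CO2; luciferase reagent 10 min RT; luminescence.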
# SMN2 splice up – qHTS Assay for Enhancers of SMN2 Splice Variant Expression; AID 1458, 2008; HEK293 SMN2-luciferase splicing reporter, luminescence, 30-36 h; 2.8% of 210,000 active; Potency, µM (doses to about 46.1 µM), inactives show at the top dose activity change, positive = activation, hits mostly activators; also: % of control where 0% means no effect; nearly all actives have a fitted effect of over 55% in size
#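 HEK293 cells carry an SMN2 […]–luciferase reporter in which exon 7 inclusion puts luciferase in frame. Cells were plated 10-12 h before compound addition, then incubated 30-36 h at 37C. ONE-Glo luminescence was read; sodium butyrate at 4.5 mM final served as control.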
# ELG1 genotoxic – qHTS screen for small molecules that induce genotoxicity in human embryonic kidney (HEK293T) cells expressing luciferase-tagged ELG1. HEK293T ELG1-luciferase reporter, luminescence, 16 h. 1.3% of 330,000 active. AID 504466, 2011. Potency, µM (titrated, usually from 46 µM), inactives show top-dose activity change, positive = activation, actives largely listed as activators; also: % of control where 0% means no effect; nearly all actives have a fitted effect of over 60% in size
#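 Screening used a luciferase reporter fused to human ELG1 in HEK293T cells. Luminescence was read on a CCD plate imager after 16 hr exposure and 30 min ONE-Glo incubation.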
# Active calls of the source: *; ? = inconclusive; nt = not tested or not shown; [ ] = remark or other dose. Calls follow the shape of the dose curve; as a rule, active = well fitted curve in the direction sought with a large enough effect; inconclusive = small, poorly fitted or top-dose-only effect, or another doubt; inactive = no such curve, though single readings can be large; an effect the other way counts as inactive or inconclusive. Potency is read from the fitted curve at half-maximal effect.
SMILES,KinaseGlo FLuc,NPC1 promoter act,FLuc counter,Rab9 promoter act,SMN2 splice up,ELG1 genotoxic
CCOCCCNCc1ccc(OCc2ccccc2C)c(OC)c1,-1%,0%,-3%,-2%,-15%,0%
COc1cc2ccccc2cc1C(=O)NC(=S)Nc1cccc(C(=O)O)c1,2%,?,13µM*,2.2µM*,20%,17%
Cc1ccc(C(=O)Nc2nccc(-c3cccs3)n2)cc1,-6%,29%,13µM*,17%,14%,3%
C/C=C\C=C/C(=O)Nc1cccc(C2=NOC3(C2)C[C@@H](C(N)=O)N(C(=O)CCCCC)C3)c1 (stereo not given in full),nt,-39%,13µM*,-5%,nt,2%
CN(C)CCNC(=O)c1ccc(Cn2c(=O)c3cccn3c3cccnc32)cc1,nt,nt,-1%,nt,nt,nt
NC(=O)c1c(NC(=O)c2ccccc2Cl)sc2c1CCC2,nt,?,15µM*,?,nt,?
CN(C)/N=C/C=C1\CCC/C(=C/c2cccs2)C1=O,nt,?,0.85µM*,3.2µM*,nt,?
COc1cccc(/C=N/Nc2nc3ccccc3[nH]2)c1OC,nt,4µM*,5.4µM*,2.5µM*,nt,-20%
C[C@@H]1CCC[C@H](C)N1Cc1nc(Cc2ccccc2Cl)no1,-5%,-4%,2%,0%,nt,4%
C=C(C)COc1ccc2c(C)c(CC(=O)OC)c(=O)oc2c1C,-2%,?,9.5µM*,?,-36%,9.2µM*
O=c1cc(-c2ccccc2)oc2ccc(O)cc12,nt,2.8µM*,9.5µM*,4µM*,nt,21µM*
Cc1ccnc(NS(=O)(=O)c2ccc(NC(=O)/C=C/c3ccccc3)cc2)n1,nt,0%,?,-4%,nt,0%
CCOc1ccc(S(=O)(=O)NCc2ccc3c(c2)CCN3C(=O)c2ccc(C)cc2)cc1,nt,nt,-2%,nt,nt,nt
Cc1cc(C)cc(Nc2cc(C(=O)NCc3ccccc3)c3ccccc3n2)c1,nt,nt,4.8µM*,nt,-9%,nt
O=C(Oc1ccc(-c2csnn2)cc1)C1CC1,nt,-6%,17µM*,0%,nt,0%
Cc1ccc(F)cc1NC(=O)CCc1c(C)nn(-c2ccc(N3CCCCC3)nn2)c1C,nt,?,11µM*,30%,nt,8%
COc1cc(C=O)ccc1OCCSc1ccc(C)cc1,0%,12%,?,8%,14%,16µM*
O=C(COc1cc2oc(=O)cc(-c3ccccc3)c2cc1Cl)NCc1ccccn1,nt,0%,-9%,-3%,nt,-6%
CCCC[n+]1ccc(-c2nc3ccc([N+](=O)[O-])cc3[nH]2)cc1,-5%,22%,?,?,11µM*,9%
Nc1c(C(=O)O)sc2nc(-c3ccccc3)c3c(c12)CCCC3,-2%,-1%,-1%,1%,-6%,1%
Cc1cc(NC(=O)NC(=O)c2ccc(F)cc2F)n[nH]1,-7%,0.5µM*,7.6µM*,0.56µM*,11µM*,?
Cc1ccc(-n2c(-c3ccc(Br)cc3)nc3c(cnn3-c3ccccc3)c2=O)cc1,nt,nt,-5%,nt,-6%,nt
O=C(CN1C(=O)S/C(=C\c2cccs2)C1=O)Nc1ccc(O)c(C(=O)O)c1,nt,-6%,?,-13%,nt,2%
Cc1ccc(-n2ncc3c(N4CCN(Cc5ccccc5)CC4)ncnc32)cc1C,nt,nt,-13%,nt,nt,nt
c1ccc(C2=Nn3c(nnc3-c3cc(-c4ccccc4)n[nH]3)SC2)cc1,0%,8%,nt,4%,?,?
SMILES,KinaseGlo FLuc,NPC1 promoter act,FLuc counter,Rab9 promoter act,SMN2 splice up,ELG1 genotoxic
O=C1CCCN1CCCN=c1c([N+](=O)[O-])nn(-c2ccc(Cl)cc2)n1O,2%,11%,-2%,18%,8%,13%
Cc1cc(C)c2[nH]c(C(=O)Nc3ccc4c(c3)OCO4)cc2c1,nt,?,12µM*,?,nt,1%
Cc1ccc(/C=N/c2sc3c(c2C#N)CCC3)s1,-13%,?,0.67µM*,?,7.1µM*,?
CCOc1ccc2nc(N3CCCC(C(=O)NCc4ccc(OC)cc4)C3)sc2c1 (stereo not given),nt,nt,2.4µM*,nt,13µM*,nt
O=C(Cc1ccccc1Cl)N/N=C/c1cccnc1,nt,-3%,0%,4%,nt,1%
COc1cc(/C=N/NC(=O)c2ccncc2)ccc1O,nt,2%,-7%,2%,nt,2%
O=C(Nc1cnccn1)c1ccc(F)cc1Cl,nt,-1%,-3%,0%,nt,8%
COc1cc2c(cc1OC)/C(=C/C(=O)c1ccc(C)cc1)NCC2,nt,-2%,17µM*,6%,nt,7%
O=C(Cc1cccs1)N=Nc1c(O)[nH]c2ccccc12,nt,10%,?,25%,nt,10%
CCS(=O)(=O)N1Cc2ccccc2CC1C(=O)Nc1nccs1 (stereo not given),3%,0%,?,5%,18µM*,?
CCOC(=O)C1CCN(c2nc(-c3ccc(Br)cc3)cs2)CC1,nt,nt,-2%,nt,nt,nt
N#C/C(=C\NC(=S)c1ccncc1)c1nc2ccccc2s1,-3%[7.66 µM],nt,nt,nt,2%[9.22 µM],nt
O=C(CNCc1ccccn1)N1CCc2ccccc2C1,nt,-2%,-9%,0%,nt,3%
O=C(Cc1ccccc1F)Nc1nc(-c2ccc(F)c(F)c2)cs1,nt,4%,13µM*,?,nt,-24%
COc1ccc(O)c(C(=O)CC(=O)c2ccccc2)c1,0%,0.71µM*,17µM*,0.71µM*,1.8µM*,?
COc1ccc(C(=O)C(OC(=O)c2ccccc2Cl)c2ccccc2)cc1 (stereo not given),1%,?,13µM*,4µM*,65%,?
CCN(CC(=O)NCc1ccc(Cl)cc1)C(=O)c1ccc(S(=O)(=O)N(C)C)cc1,-1%,-4%,4%,0%,?,0%
O=C(CN1C(=O)COc2ccccc21)NCCCN1CCOCC1,nt,0%,4%,1%,nt,1%
COc1ccc(-n2nc3cc(C)c(N)cc3n2)cc1Cl,nt,2.2µM*,1.1µM*,2.8µM*,nt,?
COc1ccc(N2CC(C(=O)N3CCN(Cc4ccc5c(c4)OCO5)CC3)CC2=O)cc1 (stereo not given),nt,-4%,0%,-2%,nt,-7%
Cc1c(N=Cc2nc3ccccc3[nH]2)c(=O)n(-c2ccccc2)n1C,-22%,14%,13µM*,8%,-35%,0%
CCOc1ccc(Br)cc1CN(CC)CC,nt,0%,-2%,-9%,nt,-7%
Clc1ccccc1Sc1cnc2ccccc2n1,-6%,4%,?,14%,-7%,1%
CCOC(=O)c1c(NC(=O)c2ccccc2C(=O)O)sc2c1CCCC2,nt,-7%,0%,6%,nt,0%
CCOc1ccc(N=C(C)C2=C(O)c3ccccc3C2=O)cc1,nt,0.79µM*,1.3µM*,1.3µM*,nt,?
